A selection: hits, their analogues and other compounds. The true share with any hit is near 7.4%.
SMN2 splice up: qHTS Assay for Enhancers of SMN2 Splice Variant Expression; HEK293 SMN2-luciferase splicing reporter, luminescence, 30-36 h; AID 1458, 2008; 2.8% of 210,000 active; Potency, µM (titrated, usually from 46.1 µM), usual class: activators; note: nearly all actives have a fitted effect of over 55% in size
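HEK293 cells carry an SMN2 […]–luciferase reporter in which exon 7 inclusion puts luciferase in frame. Cells were plated 10-12 h before compound addition, then incubated 30-36 h at 37C. ONE-Glo luminescence was read; sodium butyrate at 4.5 mM final served as control.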
FLuc counter: qHTS profiling assay for firefly luciferase inhibitor/activator using purifed enzyme and Km concentrations of substrates (counterscreen for miR-21 project). Luciferin 4-monooxygenase (Photinus pyralis), P08659. AID 588342, 2011. 6.9% of 360,000 active. purified FLuc, Km substrates, luminescence inhibition. Potency, µM (highest dose often 57.5 µM), hits mostly inhibitors; note: nearly all actives have a fitted effect of over 55% in size
Target sequence (P08659 whole entry, looked up): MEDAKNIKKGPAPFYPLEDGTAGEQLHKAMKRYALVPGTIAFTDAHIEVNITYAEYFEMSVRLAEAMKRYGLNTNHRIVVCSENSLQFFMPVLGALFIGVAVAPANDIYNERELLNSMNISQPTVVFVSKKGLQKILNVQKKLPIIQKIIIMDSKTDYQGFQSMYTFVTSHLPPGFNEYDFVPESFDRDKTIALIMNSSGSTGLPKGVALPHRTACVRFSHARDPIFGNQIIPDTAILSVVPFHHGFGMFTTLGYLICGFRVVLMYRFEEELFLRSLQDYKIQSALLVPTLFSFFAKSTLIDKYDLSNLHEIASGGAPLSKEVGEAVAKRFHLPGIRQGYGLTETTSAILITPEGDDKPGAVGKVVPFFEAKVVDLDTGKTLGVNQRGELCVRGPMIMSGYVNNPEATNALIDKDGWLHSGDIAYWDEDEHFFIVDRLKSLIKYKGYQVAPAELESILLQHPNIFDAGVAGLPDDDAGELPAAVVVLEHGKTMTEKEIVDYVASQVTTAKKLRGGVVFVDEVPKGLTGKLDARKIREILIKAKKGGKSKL
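Purified P. pyralis luciferase (10nM final) with 10uM D-luciferin and 10uM ATP (Km levels) in 50mM Tris acetate pH 7.5, 10mM Mg acetate, 0.01% Tween-20, 0.05% BSA; qHTS 6-point titration, ~60 µM downward; luminescence read.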
NPC1 prom act: qHTS Assay for NPC1 Promoter Activators; Huh7 NPC1 promoter luciferase reporter, 24 h; Potency, µM (titrated, usually from 9.22 µM), most hits filed as activators; 2.4% of 320,000 active; AID 485313, 2010; note: nearly all actives have a fitted effect of over 60% in size
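NPC1 promoter–luciferase Huh7 cells; 24 h compound; luminescence.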
Rab9 prom act: qHTS Assay for Rab9 Promoter Activators. Huh7 Rab9 promoter-luciferase reporter, luminescence, 24 h. Potency, µM (series often up to 9.22 µM), hits mostly activators. 2.8% of 320,000 active. AID 485297, 2010; note: nearly all actives have a fitted effect of over 60% in size
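Rab9 promoter-driven luciferase in stably transfected Huh7 cells; 1500 cells/well rested 2 h, exposed to compound in DMSO for 24 h at 37 °C, 5% CO2. Luminescence read 10 min after adding luciferase reagent at ambient temperature.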
ELG1 genotox: qHTS screen for small molecules that induce genotoxicity in human embryonic kidney (HEK293T) cells expressing luciferase-tagged ELG1 | AID 504466, 2011 | Potency, µM (top dose mostly 46 µM), actives largely listed as activators | 1.3% of 330,000 active | HEK293T ELG1-luciferase reporter, luminescence, 16 h; note: nearly all actives have a fitted effect of over 60% in size
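Quantitative HTS format in 1536-well plates. HEK293T ELG1-luciferase reporter cells receive test compound and are incubated 16 hr at 37 °C, 5% CO2; ONE-Glo added, 30 min room temperature, then luminescence read.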
Large screens that a line does not name were inactive. Calls come from the whole dose curve; as a rule, active = well fitted curve in the direction sought with a large enough effect; inconclusive = small, poorly fitted or top-dose-only effect, or another doubt; inactive = no such curve, though single readings can be large; an effect the other way counts as inactive or inconclusive.

Clc1ccc(N2CCN(c3ncnc4c3cnn4-c3ccccc3)CC2)cc1Cl	none (no result: SMN2 splice up, NPC1 prom act, Rab9 prom act, ELG1 genotox)
N=C1/C(=C\c2ccc(SCc3ccco3)o2)C(=O)N=C2SC=NN12	FLuc counter 8.5µM
CCC1=NN(C(=O)COc2ccccc2)C(O)(c2ccc(Br)cc2)C1 (stereo not given)	FLuc counter inconclusive
CCOC(=O)c1c(-c2ccccc2)oc2ccc(OCc3ccc(C)cc3)cc12	none (no result: NPC1 prom act, Rab9 prom act, ELG1 genotox)
CSc1nnc2c3ccccc3n(CCc3ccccc3)c2n1	SMN2 splice up 3.98µM
COc1ccc2c(c1)c(CC(=O)N1CCOCC1)c(C)n2C(=O)c1ccc(Cl)cc1	none (no result: FLuc counter, NPC1 prom act, Rab9 prom act, ELG1 genotox)
Cc1cccc(NC(=O)Nc2ccc(F)cc2)n1	FLuc counter 8.5µM, NPC1 prom act inconclusive, Rab9 prom act inconclusive
C=CCN1c2ccccc2[C@]23C[C@@H](C(=O)OC)N(S(=O)(=O)c4ccc(C(F)(F)F)cc4)C2=NC(C(=O)OC)=C(C(=O)OC)[C@H]13	none (no result: FLuc counter, NPC1 prom act, Rab9 prom act, ELG1 genotox)
O=C(NN=C1CCCC1)c1ccccc1O	FLuc counter inconclusive (no result: SMN2 splice up)
NC(=O)C1CCN(c2nc(-c3ccc4c(c3)OCCO4)cs2)CC1	FLuc counter 4.8µM, NPC1 prom act 1.4µM, Rab9 prom act 2.8µM (no result: SMN2 splice up)
CN(C)c1ccc(C(=C2C=CC(=[N+](C)C)C=C2)c2c(O)c(S(=O)(=O)O)cc3cc(S(=O)(=O)O)ccc23)cc1	none (no result: FLuc counter, NPC1 prom act, Rab9 prom act, ELG1 genotox)
Cc1cccc(N2CCN(C(=O)CCn3c(=O)c4cccn4c4cccnc43)CC2)c1C	none (no result: SMN2 splice up, NPC1 prom act, Rab9 prom act, ELG1 genotox)
O=C(COC(=O)CCCNC(=O)c1ccc(Cl)cc1)Nc1ccc(Br)cc1	FLuc counter 3.38µM
CCc1ccc(-n2nc(C)c3c(C)cc(=O)n(Cc4nc(-c5ccccc5)oc4C)c32)cc1	none (no result: SMN2 splice up, NPC1 prom act, Rab9 prom act, ELG1 genotox)
O=C(OCc1nc2ccccc2s1)c1ccco1	FLuc counter 6.75µM, ELG1 genotox inconclusive
Cc1ccc(/C=N/Nc2ccc(Cl)c(C(=O)O)c2)s1	SMN2 splice up 0.891µM, FLuc counter 4.78µM, NPC1 prom act 0.316µM, Rab9 prom act 0.316µM, ELG1 genotox inconclusive
Cc1ccc(C)c(NC(=O)CCC(=O)N/N=C/c2ccc3c(c2)OCO3)c1	FLuc counter 10.7µM (no result: SMN2 splice up)
CCN(CC)c1ccc(NC(=O)c2cccnc2)cc1	FLuc counter inconclusive (no result: NPC1 prom act, Rab9 prom act, ELG1 genotox)
CCOC(=O)c1c(NC(=O)C(NCCN(C)C)c2ccccc2)sc2c1CCCC2 (stereo not given)	none (no result: SMN2 splice up)
Cc1c[n+](CC(=O)c2ccccc2)c(C)cn1	none (no result: SMN2 splice up)
CCCCCOc1ccc(CSc2n[nH]c(C)n2)cc1	none (no result: SMN2 splice up)
Cc1ccc(C2=NNC(C(O)C(O)C(O)CO)S2)cc1 (stereo not given)	FLuc counter 15.1µM, ELG1 genotox inconclusive
Cc1ccc(-c2cc(C(=O)Nc3cccnc3)[nH]n2)c(O)c1C	FLuc counter 3.4µM, NPC1 prom act inconclusive, Rab9 prom act 4µM, ELG1 genotox 9.2µM (no result: SMN2 splice up)
O=C(Nc1cccc(NC(=O)c2cccs2)c1)c1ccc2c(c1)OCO2	FLuc counter 15.1µM
CCOc1ccccc1CNC(=O)c1ccc2nc(CCc3ccccc3)oc2c1	none (no result: SMN2 splice up, NPC1 prom act, Rab9 prom act, ELG1 genotox)
COc1ccc(NC(=O)c2cc(-c3cc(C)ccc3O)n[nH]2)cc1Cl	none
COc1ccc(C(=O)COc2cccc(NC(=O)c3ccco3)c2)cc1	FLuc counter 15µM
COc1ccc2c(c1)cc(C(=O)N/N=C/c1c(O)c(C(=O)O)cc3ccccc13)n2C	FLuc counter 2.4µM (no result: SMN2 splice up)
COc1ccc(NC(=O)CCc2nc3cccnc3n2-c2ccccc2)cc1Cl	none (no result: NPC1 prom act, Rab9 prom act, ELG1 genotox)
COc1ccc2oc(=O)c(-c3nc(-c4cccs4)no3)cc2c1	none (no result: SMN2 splice up, NPC1 prom act, Rab9 prom act, ELG1 genotox)
COc1cccc(/C=N\NC(=O)c2ccc(C)nc2)c1	FLuc counter 19µM (no result: SMN2 splice up)

Source: PubChem BioAssay (National Center for Advancing Translational Sciences (NCATS))
